{"source": "PubChem BioAssay (NCATS)", "note": "Records with an inconclusive call do not appear. Entries that show only a call come without a potency. Activity calls are given as the source filed them. Calls come from the whole dose curve."}
{"assay": "Primary qHTS for inhibitors of SARS-S pseudo-typed particle cell entry (AID 1479145); note: nearly all actives have a fitted effect of over 45% in size", "conditions": "SARS-S pseudotyped particle cell entry, luciferase reporter; series mostly up to 57.1 µM"}
{"molecule": "CC(C)OC(=O)Nc1ccc2nc(-c3cscn3)[nH]c2c1", "Potency": "inactive"}
{"molecule": "Cc1cc(O)ccc1C(C)(C)C", "Potency": "inactive"}
{"molecule": "N#Cc1cc(-c2n[nH]c(-c3ccncc3)n2)ccn1", "Potency": "inactive"}
{"molecule": "FC(F)(F)C(F)(F)C(F)(F)C(F)(F)C(F)(F)C(F)(F)F", "Potency": "inactive"}
{"molecule": "NC(=O)[C@@H]1CC[C@@H]2CN1C(=O)N2OS(=O)(=O)O", "Potency": "inactive"}
{"molecule": "CCc1ccc(Nc2c(F)c(F)cc(F)c2F)c(CC(=O)O)c1", "Potency": "inactive"}
{"molecule": "CC(C)(C)NC(=O)[C@H]1CC[C@H]2[C@@H]3CC=C4C=C(C(=O)O)CC[C@]4(C)[C@H]3CC[C@]12C", "Potency": "inactive"}
{"molecule": "O=C(Cn1c(=O)sc2ccc(Cl)cc21)N1CCN(CCO)CC1", "Potency": "inactive"}
{"molecule": "C=C1CCN([C@H](C)[C@](O)(Cn2cncn2)c2ccc(F)cc2F)CC1", "Potency": "inactive"}
{"assay": "Primary qHTS for Huh7 cytotoxicity: counterscreen for inhibitors of MERS-S pseudotyped particle cell entry (AID 1479147)", "conditions": "cell viability read-out; series mostly up to 57.1 µM"}
{"molecule": "CCC(C)C(NC(=O)C(Cc1ccc(O)cc1)NC(=O)C(NC(=O)C(CCCN=C(N)N)NC(=O)C(N)CC(=O)O)C(C)C)C(=O)NC(Cc1cnc[nH]1)C(=O)N1CCCC1C(=O)NC(Cc1ccccc1)C(=O)O", "note": "(centres undefined)", "Potency": "inactive"}
{"molecule": "O=C(O)CCSC[C@H]1O[C@@H]2O[C@H]3[C@H](O)[C@@H](O)[C@@H](O[C@H]4[C@H](O)[C@@H](O)[C@@H](O[C@H]5[C@H](O)[C@@H](O)[C@@H](O[C@H]6[C@H](O)[C@@H](O)[C@@H](O[C@H]7[C@H](O)[C@@H](O)[C@@H](O[C@H]8[C@H](O)[C@@H](O)[C@@H](O[C@H]9[C@H](O)[C@@H](O)[C@@H](O[C@H]1[C@H](O)[C@H]2O)O[C@@H]9CSCCC(=O)O)O[C@@H]8CSCCC(=O)O)O[C@@H]7CSCCC(=O)O)O[C@@H]6CSCCC(=O)O)O[C@@H]5CSCCC(=O)O)O[C@@H]4CSCCC(=O)O)O[C@@H]3CSCCC(=O)O", "Potency": "inactive"}
{"molecule": "NC(=O)c1nc(F)c[nH]c1=O", "Potency": "inactive"}
{"molecule": "O=S(=O)(O)CC(S)CS", "note": "(centres undefined)", "Potency": "inactive"}
{"molecule": "COc1ccc2c(O[C@H]3CC4C(=O)N(C)CCCC/C=C\\[C@@H]5C[C@@]5(C(=O)NS(=O)(=O)C5CC5)NC(=O)[C@@H]4C3)cc(-c3nc(C(C)C)cs3)nc2c1C", "note": "(some centres undefined)", "Potency": "inactive"}
{"molecule": "NC(Cc1cc(I)c(Oc2cc(I)c(O)c(I)c2)c(I)c1)C(=O)O", "note": "(centres undefined)", "Potency": "inactive"}
{"molecule": "CCN1CCCC1CNC(=O)c1cc(S(=O)(=O)CC)ccc1OC", "note": "(centres undefined)", "Potency": "inactive"}
{"molecule": "CN(CC(O)CO)C(=O)c1c(I)c(NC(=O)C(CO)CO)c(I)c(C(=O)N(C)CC(O)CO)c1I", "note": "(centres undefined)", "Potency": "inactive"}
{"molecule": "CC1(C)S[C@@H]2[C@H](NC(=O)C(C(=O)O)c3ccsc3)C(=O)N2[C@H]1C(=O)O", "note": "(some centres undefined)", "Potency": "inactive"}
{"molecule": "CC(C)C(=O)OCC(=O)[C@@]12OC(C3CCCCC3)O[C@@H]1C[C@H]1[C@@H]3CCC4=CC(=O)C=C[C@]4(C)[C@H]3[C@@H](O)C[C@@]12C", "note": "(some centres undefined)", "Potency": "inactive"}
{"molecule": "CC1=C(C(=O)OCCN(Cc2ccccc2)c2ccccc2)C(c2cccc([N+](=O)[O-])c2)C(P2(=O)OCC(C)(C)CO2)=C(C)N1", "note": "(centres undefined)", "Potency": "inactive"}
{"molecule": "CC[C@H]1[C@@H](O)[C@@H]2[C@H](CC[C@]3(C)[C@@H]([C@H](C)CCC(=O)O)CC[C@@H]23)[C@@]2(C)CC[C@@H](O)C[C@@H]12", "Potency": "inactive"}
{"molecule": "CCCC(=O)O[C@]1(C(=O)COC(=O)CC)[C@@H](C)C[C@H]2[C@@H]3CCC4=CC(=O)C=C[C@]4(C)[C@@]3(F)[C@@H](O)C[C@@]21C", "Potency": "inactive"}
{"molecule": "OC[C@H]1O[C@@H](OC[C@H]2O[C@@H](O[C@@H]3[C@@H](O)[C@H](O)O[C@H](CO)[C@H]3O)[C@H](O)[C@@H](O[C@@H]3O[C@H](CO)[C@@H](O)[C@H](O)[C@H]3O)[C@@H]2O)[C@H](O)[C@@H](O)[C@@H]1O", "Potency": "inactive"}
{"molecule": "CC(C)[C@H]1CC[C@H](C)C[C@H]1O", "Potency": "inactive"}
{"molecule": "CCC1(C)OC(=O)N(C)C1=O", "note": "(centres undefined)", "Potency": "inactive"}
{"molecule": "OC[C@H]1O[C@@H](OCCc2ccc(O)cc2)[C@H](O)[C@@H](O)[C@@H]1O", "Potency": "inactive"}
{"molecule": "CCCCC[C@H](O)/C=C/[C@@H]1[C@@H](C/C=C/CCCC(=O)O)[C@@H](O)C[C@H]1O", "Potency": "inactive"}
{"molecule": "CCCc1ccc(C(=O)O)cc1", "Potency": "inactive"}
{"molecule": "C[C@]12C=CC(=O)C=C1CCC1C2[C@@H](O)C[C@@]2(C)C1CC[C@]2(O)C(=O)COC(=O)CCC(=O)O", "note": "(some centres undefined)", "Potency": "inactive"}
{"molecule": "Cc1cc(Nc2ccccc2C(=O)O)ccc1Cl", "Potency": "inactive"}
{"molecule": "C[C@@H]1CCC[C@H](C)N1NC(=O)c1ccc(Cl)c(S(N)(=O)=O)c1", "Potency": "inactive"}
{"molecule": "CN(C)CC(=O)O", "Potency": "inactive"}
{"molecule": "C[C@H]1O[C@]2(CS1)CN1CCC2CC1", "Potency": "inactive"}
{"molecule": "CCCC(=O)Nc1ncnc2c1ncn2C1O[C@@H]2COP(=O)(O)O[C@H]2[C@H]1OC(=O)CCC", "note": "(some centres undefined)", "Potency": "inactive"}
